The source of these data is PubChem BioAssay (EPA / NIEHS).

“And” between values parts separate entries of the source, which are not always exact repeats. Identical values can stand only once. Records with an inconclusive call do not appear. The source made the active and inactive calls. Rule for the calls, unless noted: active = hit-call score of the fitted dose curve at least 0.9, where 1 is the maximum; inactive = score below 0.9.

Assay [1] can be described thus: CCTE_Shafer_MEA_dev_network_spike_peak: CCTE's Neural Network Formation Assay for Mean Number of Electrodes in Network Spike, Shafer Lab (AID 2284049).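 For AC50: fitted for loss of signal meaning fewer electrodes in network spikes than DMSO.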 In short, it runs like this: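 Rat cortical primary culture, 1.5 x 10^5 cells/well, 48-well MEA (16 electrodes/well). Dosing day 0 through DIV 12, full media/compound exchange DIV 5, 9. AxIS adaptive spike detection; AUC over days 5/7/9/12; loss-of-signal vs DMSO.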

Assay [2] is described as follows: CCTE_Shafer_MEA_dev_spike_duration_mean: CCTE's Neural Network Formation Assay for Mean Spike Duration, Shafer Lab (AID 2284051).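 For AC50: potency for a decrease in mean network spike duration versus DMSO.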 Put shortly: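 Readout is the average length of network spikes, clustered firing across electrodes, summed over DIV 5, 7, 9 and 12 as area under the curve. Neurons from rat cortex developed networks on MEA plates under continuous 12-day exposure.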

A short description of assay [3]: CCTE_Shafer_MEA_dev_network_spike_duration_std: CCTE's Neural Network Formation Assay for Standard Deviation of Network Spike Duration, Shafer Lab (AID 2284052).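 Note: hits are decreases in network spike duration SD versus DMSO vehicle.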 Put shortly: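 Read-out is the trapezoidal area-under-the-curve across recordings made on days 5, 7, 9 and 12, fitted in the negative direction against DMSO baseline. Neurons were primary rat cortical cells treated from day 0, with treatment renewed at each feed.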

Assay [4] in a line: CCTE_Shafer_MEA_dev_per_network_spike_spike_number_mean: CCTE's Neural Network Formation Assay for Mean Number of Spikes in a Network Spike, Shafer Lab (AID 2284053).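 For AC50: fitted as decrease in spikes per network spike relative to DMSO.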 In short, it runs like this:
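Continuous twelve-day exposure of developing rat cortical networks grown over 16 microelectrodes per well; spontaneous firing is captured at four time points, and the per-network-spike spike number is integrated over development by trapezoidal AUC.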

Assay [5] in a line: CCTE_Shafer_MEA_dev_per_network_spike_spike_percent: CCTE's Neural Network Formation Assay for Percent of Spikes in a Network Spike, Shafer Lab (AID 2284054). In short, it runs like this:
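Metric: fraction of spikes falling in a 0.05 s window at network-spike peaks. Recordings were made on days 5, 7, 9 and 12 and collapsed by trapezoidal AUC. Cultures were rat cortical neurons on MEA plates, dosed continuously from plating, re-dosed at media changes.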

The nature of assay [6]: CCTE_Shafer_MEA_dev_LDH: CCTE's Lactate Dehydrogenase Assay for Cytotoxicity in the Neural Network Formation Assay, Shafer Lab (AID 2284068; active = hit-call score of the fitted dose curve at least 0.9, where 1 is the maximum;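 note: exposure for twelve days from plating with re-dosing on DIV 5 and 9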). Put shortly: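 Cytotoxicity companion to network-formation recordings: rat cortical neurons received compound over 12 days of development, re-dosed at DIV 5 and 9 feeds. Viability was inferred from LDH enzyme activity relative to DMSO.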

Assay [7] in a line: CCTE_Shafer_MEA_acute_LDH: CCTE's Lactate Dehydrogenase Assay for Cytotoxicity in the Neural Acute Assay, Shafer Lab (AID 2284086; active = hit-call score of the fitted dose curve at least 0.9, where 1 is the maximum;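 note: active means LDH release rises above DMSO vehicle level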). Put shortly:
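LDH absorbance at 490 nm in medium taken right after 40-min compound exposure; rat primary cortical neuron networks on MEA plates, days post-plating 13 or 15. Increase over DMSO baseline scored as cytotoxicity.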

Assay [8] is described as follows: CCTE_Shafer_MEA_dev_mutual_information_norm: CCTE's Neural Network Formation Assay for Mutual Information Normalization, Shafer Lab (AID 2284091).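 For AC50: mutual information between electrodes summarised as area under curve across four recording days; potency is for a decrease in mutual information relative to DMSO.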 In short, it runs like this: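 Shared information across electrodes, tracked on days 5, 7, 9 and 12 of network development and collapsed as trapezoidal area under the curve. Rat cortical cultures were treated continuously from plating, with treatment renewed at feeds on DIV 5 and 9; DMSO baseline, negative-direction fit.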

The nature of assay [9]: CCTE_Shafer_MEA_dev_correlation_coefficient_mean: CCTE's Neural Network Formation Assay for Mean Correlation Coefficient, Shafer Lab (AID 2284093).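 For AC50: well mean pairwise spike train correlation integrated as AUC over recording days 5 to 12; potency fitted for loss of correlation relative to DMSO vehicle wells.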 In short, it runs like this:
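Read-out: well-mean correlation coefficient of spike trains between electrode pairs, collapsed over four recording days as trapezoidal area-under-the-curve. Developing rat cortical neuron networks grown on MEAs received test chemical continuously from plating.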

The nature of assay [10]: CCTE_Mundy_HCI_Cortical_Synap_Neur_Matur_NeuriteSpotCountPerNeuriteLength: CCTE's Synaptogenesis and Neurite Maturation Assay in rat cortical cells for Neurite Spot Count per Neurite Length, Mundy Lab (AID 2284210). In short, it runs like this: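 Synaptophysin spots per unit neurite length, measured by automated imaging of MAP2/synaptophysin/Hoechst-stained neurons. Cultures from rat cortex received chemical at DIV 7 with media change through DIV 12; glial growth arrested by AraC at DIV 5; DMSO baseline.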

The nature of assay [11]: CCTE_Mundy_HCI_Cortical_NOG_NeuriteLength: CCTE's Neurite Outgrowth Assay in rat cortical cells for Neurite Length, Mundy Lab (AID 2284213).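 For AC50: neurites imaged about 48 to 50 h after chemical exposure began.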 Put shortly:
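First, rat primary cortical cells were plated and, 2 h later, given test chemical as a 1/10 dilution. Finally, βIII-tubulin immunostaining enabled automated imaging of neurite length.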

Assay [12] in a line: CCTE_Mundy_HCI_Cortical_Synap_Neur_Matur_NeuriteLength: CCTE's Synaptogenesis and Neurite Maturation Assay in rat cortical cells for Neurite Length, Mundy Lab (AID 2284214). In short, it runs like this:
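Read-out: high-content imaging of MAP2-labelled neurites, with synaptophysin and Hoechst co-stain, in rat cortical cultures fixed at DIV 12. Activity fitted in positive direction relative to DMSO baseline.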

The nature of assay [13]: CCTE_Mundy_HCI_Cortical_Synap_Neur_Matur_NeuriteSpotCountPerNeuron: CCTE's Synaptogenesis and Neurite Maturation Assay in rat cortical cells for Neurite Spot Count per Neuron Count, Mundy Lab (AID 2284215). In short, it runs like this:
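Rat primary cortical cultures given AraC at DIV 5, dosed from DIV 7 to DIV 12 with media change. Fixed, stained for MAP2, synaptophysin and Hoechst; neurite-associated synaptophysin puncta per neuron quantified by high-content imaging versus DMSO.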

Assay [14] is described as follows: CCTE_Mundy_HCI_Cortical_Synap_Neur_Matur_SynapseCount: CCTE's Synaptogenesis and Neurite Maturation Assay in rat cortical cells for Synapse Count, Mundy Lab (AID 2284218). Put shortly: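 Read-out: synapse number per neuron, automated high-content imaging of fixed cells immunostained for MAP2 and synaptophysin plus Hoechst nuclei. Rat primary cortical cultures, AraC at DIV 5, chemical dosing DIV 7–12. Positive-direction fit relative to DMSO.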

Assay [15] can be described thus: CCTE_Mundy_HCI_hN2_NOG_NeuriteCount: CCTE's Neurite Outgrowth Assay in human hN2 cells for Neurite Count, Mundy Lab (AID 2284219; active = hit-call score of the fitted dose curve at least 0.9, where 1 is the maximum). Put shortly: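 In this morphology assay, hNP1-derived neurons received test chemical 2 h post-plating and were fixed two days later in warm paraformaldehyde/sucrose containing Hoechst 33342. Neurites, labelled by rabbit anti-βIII-tubulin (1:800) and Alexa Fluor-488 (1:500), were counted automatically.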

Assay [16] in a line: CCTE_Mundy_HCI_hN2_NOG_NeuriteLength: CCTE's Neurite Outgrowth Assay in human hN2 cells for Neurite Length, Mundy Lab (AID 2284220; active = hit-call score of the fitted dose curve at least 0.9, where 1 is the maximum). Put shortly:
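Plate hNP1-derived neurons, then add chemical 2 h later as a 1/10 dilution. Stain with anti-βIII-tubulin then Alexa Fluor-488 secondary, and image automatically to measure neurite length.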

A short description of assay [17]: CCTE_Mundy_HCI_Cortical_Synap_Neur_Matur_CellBodySpotCount: CCTE's Synaptogenesis and Neurite Maturation Assay in rat cortical cells for Cell Body Spot Count, Mundy Lab (AID 2284223). In short, it runs like this: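 Primary rat cortical cultures, AraC added at DIV 5; dosed DIV 7 through DIV 12 […]. Fixed, stained for MAP2 and synaptophysin with Hoechst; cell body-associated synaptophysin puncta per neuron counted by high-content imaging, loss vs DMSO.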

Assay [18] in a line: CCTE_Mundy_HCI_hNP1_Pro_ResponderAvgInten: CCTE's Proliferation Assay in human neuroprogenitor cells, Mundy Lab (AID 2284224; active = hit-call score of the fitted dose curve at least 0.9, where 1 is the maximum). In short, it runs like this: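 Proliferation was scored as BrdU labelling intensity in human neural progenitors derived from WA09 embryonic cells, measured 26.25 hours after chemical dosing. Activity was fitted relative to DMSO.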
Assay [19] is described as follows: CCTE_Mundy_HCI_Cortical_NOG_NeuronCount: CCTE's Neurite Outgrowth Assay in rat cortical cells for Neuron Count, Mundy Lab (AID 2284236; active = hit-call score of the fitted dose curve at least 0.9, where 1 is the maximum;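 note: neurons counted by imaging betaIII-tubulin and Hoechst stained cortical cells; cells exposed to compound for about 48 hours before fixation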). In short, it runs like this: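 Read-out: neuron number by high-content imaging of betaIII-tubulin (Alexa Fluor-488) and Hoechst-labelled rat primary cortical cells.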
Assay [20] is described as follows: CCTE_Mundy_HCI_hNP1_Casp3_7: CCTE's Caspase-Glo 3/7 Assay in human neuroprogenitor cells for Apoptosis, Mundy Lab (AID 2284240). Put shortly:
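Apoptosis is scored by activated caspase-3/7 luminescence in WA09-derived neural progenitor cells, measured 26.5 h after chemical dosing. Values represent gain of signal relative to DMSO vehicle.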

In the case of `CC1(C)S[C@@H]2[C@H](NC(=O)[C@H](N)c3ccc(O)cc3)C(=O)N2[C@H]1C(=O)O`, the call in [1], in assay [2], in assay [3], in assay [4], in assay [5] and in assay [6] was inactive. Moreover, the compound was called inactive in assay [7], in [8], in assay [9], in assay [10], in assay [11] and in [12]. The call in [13], in assay [14], in assay [15], in assay [16], in [17] and in [18] was inactive. The compound was called inactive in [19] and in [20].

For `CN(C)C(=O)C(CCN1CCC(O)(c2ccc(Cl)cc2)CC1)(c1ccccc1)c1ccccc1`, the AC50 – broadly, the midpoint of the concentration-response curve, whichever way the signal moves – in assay [1] is 612 nM (active) and 41.5 nM (active) and 1.81 µM (active); in assay [2], 511 nM (active) and 18.7 nM (active) and 1.15 µM (active); in assay [3] it was 262 nM (active) and 11.6 nM (active) and 736 nM (active); in assay [4] it was 766 nM (active) and 44.5 nM (active) and 2.52 µM (active); in assay [5] it was 2.31 µM (active) and 276 nM (active) and 2.68 µM (active); in [6], 4.19 µM (active) and 2.7 µM (active) and 2.94 µM (active). Moreover, the AC50 in assay [8] was 112 nM (active) and 60.7 nM (active) and 621 nM (active); in assay [9] it was 1.35 µM (active) and 766 nM (active) and 2.54 µM (active); in [10], 14.9 µM (active); in assay [11] it was 6.63 µM (active); in assay [12] it was 3.22 µM (active); in assay [13], 3 µM (active). The AC50 in [14] was 3.43 µM (active); in assay [15] it was 16 µM (active); in assay [16], 15.8 µM (active); in [17], 16.9 µM (active); in assay [18], 50 µM (active); in [19], 12.9 µM (active). Moreover, the AC50 in [20] was 16.5 µM (active). Besides, the result in assay [7] was inactive.
